The supplement of paper PMC6555819

What was measured:
Experiment in all cases: PBM binding z-score (relative to random genomic background probes); higher = stronger binding; sequences stand for … in GC…GCGATTGACAGCGTAGAATGAAGG
[1] = tested on: FXR:RXRa (NR concentration 270 nM, RXRa partner concentration 90 nM)
How it was run: (§1)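 Random background probes are the reference for binding z-scores. These scores derive from regression-normalized fluorescence on custom Agilent 4×180K protein-binding microarrays incubated 1 h with ligand-free nuclear receptor dimers. Binding was detected with antibodies against each partner (one per run).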

[2] = tested on: LXRa:RXRa (NR concentration 270 nM, RXRa partner concentration 90 nM)
How it was run: as §1

[3] = tested on: LXRa homodimer (NR concentration 270 nM)
How it was run: as §1

[4] = tested on: LXRb:RXRa (NR concentration 270 nM, RXRa partner concentration 90 nM)
How it was run: as §1

[5] = tested on: LXRb homodimer (NR concentration 270 nM)
How it was run: as §1

[6] = tested on: PPARa:RXRa (NR concentration 270 nM, RXRa partner concentration 90 nM)
How it was run: as §1

[7] = tested on: PPARg:RXRa (NR concentration 180 nM, RXRa partner concentration 90 nM)
How it was run: as §1

[8] = tested on: PPARg:RXRa 270nM:90nM, anti-RXR (NR concentration 270 nM, RXRa partner concentration 90 nM)
How it was run: as §1

[9] = tested on: PPARg:RXRa 30nM:10nM, anti-RXR (NR concentration 30 nM, RXRa partner concentration 10 nM)
How it was run: as §1

[10] = tested on: PPARg:RXRa 90nM:30nM, anti-RXR (NR concentration 90 nM, RXRa partner concentration 30 nM)
How it was run: as §1

[11] = tested on: PPARg:RXRa DBDmut IVT, anti-RXR (DBD mutation: RXRa K156A/R161A, NR concentration 270 nM, RXRa partner concentration 90 nM)
How it was run: as §1

[12] = tested on: PPARg:RXRa IVT, anti-PPARg (NR concentration 270 nM, RXRa partner concentration 90 nM)
How it was run: as §1

[13] = tested on: PPARg DBDmut:RXRa IVT, anti-PPARg (DBD mutation: PPARg1 K132A/R137A, NR concentration 270 nM, RXRa partner concentration 90 nM)
How it was run: as §1

[14] = tested on: PPARg DBDmut IVT, anti-PPARg (DBD mutation: PPARg1 K132A/R137A, NR concentration 270 nM)
How it was run: as §1

[15] = tested on: PPARg homodimer (NR concentration 180 nM)
How it was run: as §1

[16] = tested on: PXR:RXRa (NR concentration 270 nM, RXRa partner concentration 90 nM)
How it was run: as §1

[17] = tested on: PXR homodimer (NR concentration 270 nM)
How it was run: as §1

[18] = tested on: RARa:RXR (NR concentration 270 nM, RXRa partner concentration 90 nM)
How it was run: as §1

[19] = tested on: RARa homodimer (NR concentration 270 nM)
How it was run: as §1

[20] = tested on: RARb:RXRa (NR concentration 270 nM, RXRa partner concentration 90 nM)
How it was run: as §1

Sequence	PBM binding z-score [1]	PBM binding z-score [2]	PBM binding z-score [3]	PBM binding z-score [4]	PBM binding z-score [5]	PBM binding z-score [6]	PBM binding z-score [7]	PBM binding z-score [8]	PBM binding z-score [9]	PBM binding z-score [10]	PBM binding z-score [11]	PBM binding z-score [12]	PBM binding z-score [13]	PBM binding z-score [14]	PBM binding z-score [15]	PBM binding z-score [16]	PBM binding z-score [17]	PBM binding z-score [18]	PBM binding z-score [19]	PBM binding z-score [20]
ATCGATAGGTCGTGAGGTGAGTATACAGAAAGGC	1.25	1.3	-0.0722	1.07	0.187	2.43	1.32	1.08	0.506	0.989	-0.14	1.35	1	0.371	0.792	1	0.158	1.94	0.167	1.97
ACAGACAGGTGAGTGAAGGAAACTCAGCTGGACG	-0.54	-0.517	-0.15	-0.792	-0.646	-1.08	0.519	-0.724	-0.177	-0.368	0.214	0.274	-0.163	-1.04	-0.703	-0.793	-0.677	-0.777	-0.124	-0.0129
TAGCCTAGGTCAGATCGGGCCAGTTTACGCTATA	2.08	0.989	-0.49	0.503	-0.465	1.74	0.188	0.541	-0.568	-0.123	0.41	1.12	-0.332	-0.719	0.0651	1.13	-0.787	0.463	-1.05	2.69
CCTAGCAGGCCAGGGTCACTCAAGCATTTCGCTT	2.38	1.67	-0.285	1.95	-1.05	3.1	0.907	1.65	-0.362	0.635	0.393	0.98	-0.961	-1.38	1.04	2.63	-0.595	3.17	-0.537	2.73
CTCTAAAGGTCGTGCTCAGGTGAGTATACCAAAC	5.37	4.54	0.529	3.65	0.548	5.2	3.27	4.11	0.925	2.64	1.12	2.17	0.717	0.316	1.58	3.09	-0.0495	4.14	-0.0895	3.93
GATACAGGGTAAGCTAGAGGCCAGAGTATGGAAA	-0.252	-0.448	-0.407	-0.76	-1.15	-0.293	0.319	-0.0379	-0.0812	-0.0554	0.227	0.424	-0.118	-0.173	-0.435	-0.38	-0.17	-0.0414	-0.543	0.634
CAAACTAGGTCAAGAGGTCAATGTCCGCTTCCCG	6.4	6.19	5.74	4.72	1.58	6.11	9.5	7.94	6.68	8	8.38	8.12	2.46	0.644	3.95	5.63	1.52	6.79	2.12	5.3
CGTCCAAGGTCAAGGTCAGTCAAAGAGACTCGAA	7.71	5.91	1.64	4.85	1.09	5.93	6.39	5.98	2.6	4.69	4.13	4.78	1.48	-0.095	4.54	4.99	1.7	5.42	2.49	5.83
ATTTCTAGGTAACAAGTTCAGTGAAAGAGAGGAC	1.38	1.39	1.04	1.18	1.41	2.76	3.06	3.44	1.82	3.09	5.53	4.99	3.1	2.25	1.94	1.79	2.69	1.45	2.03	2.12
CCTACTGGGCCACCAAAGGTCATTGATTCAGTGA	3.72	5.73	6.47	4.95	0.575	4.69	5	5.44	2.81	4.94	5.36	5.74	1.31	0.0425	4.38	5.69	2.75	6.23	2.56	4
GCTTACGGGTCAAACGTTATAGCATGAATAGAAT	6.35	4.13	-0.166	4.02	0.282	5.72	6.02	6.15	2.96	5.31	4.87	4.1	1.95	1.38	1.25	3.37	-0.15	4.41	0.0211	3.76
AGAATGAGGTTATCAAGATCAGGGAATTGCGGTC	1.64	1.37	0.0557	1.14	-0.163	2.8	1.6	2.08	0.462	1.29	3.5	2.6	0.708	-0.123	0.956	1.27	0.0679	1.67	0.465	1.71
GCTATTAGTTGAAAGGGCAACCAAATGATTCTCG	0.334	0.735	0.214	0.946	-0.0517	2.45	2.73	4.6	2.34	4.39	0.461	1.15	0.444	0.602	0.903	0.803	0.104	1.48	0.766	2.13
